Hits are enriched below; roughly 3% of the tested compounds scored in any of these assays.
ABHD5-PLIN5 inh: ABHD5-PLIN5 protein interaction inhibition. AID 602281. Split G. princeps luciferase complementation, luminescence, 4 h. 0.78% of 360,000 active. Q00G26+Q8WTS1. inhibition, % at 4 µM;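 active means inhibition above the mean inhibition across every tested compound plus 3 SD, cut at about 22% in these data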;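 further: 0% = DMSO only wells and the 100% control is not disclosed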
Shn3 inh set2: reduces Shn3 3'UTR luciferase signal in osteoblasts; Clone20 osteoblast Shn3 3'UTR firefly luciferase, 24 h; inhibition, % at 12.5 µM; 0.52% of 360,000 active; AID 588674;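 active means mean inhibition of at least 75% with every replicate also reaching 75%; inconclusive means mean inhibition at least 75% but some replicate below; inactive means mean inhibition below 75%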;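 further: 0% = median of neutral control wells and 100% = pilot-screen positive control compound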
Peg3 promoter: reduces Peg3 promoter-driven luciferase expression in HeLa; HeLa PEG-Prom luciferase reporter, luminescence, overnight; inhibition, % at 20 µM; 1.7% of 360,000 active;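 active means inhibition of at least 50% at 20 µM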
TRPM1 prom inh: MITF TRPM1 promoter inhibition in SK-MEL-5 cells; 0.83% of 330,000 active; SK-MEL-5 TRPM1 promoter luciferase, 24 h; AID 488899; inhibition, % at 12.5 µM;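 active means mean inhibition across replicates of 60% or more, whatever share of single replicates reaches that level; inconclusive means some that reach 60%, reason not given; inactive means mean inhibition across replicates below 60%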
EWS-Fli inh: inhibitors of EWS/Fli oncoprotein transcriptional activity; A673 NR0B1-luciferase reporter, viability-normalised; inhibition, % at 12.6 µM; 0.67% of 350,000 active; AID 651661;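 active means mean inhibition of at least 50% after viability correction, with every replicate also passing that limit; inconclusive means mean reaches 50% but only one of two replicates passes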;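 further: firefly luciferase signal divided by Alamar Blue viability fluorescence both relative to DMSO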
PAX8 reporter: PAX8 transcriptional activity inhibition; RMG-I TPO-luciferase reporter, SteadyGlo, 24 h; inhibition, % at 12.6 µM; 1.2% of 360,000 active;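 active means mean replicate inhibition at least 60% with every replicate also reaching 60%; inconclusive means only one of the two criteria is met; inactive means mean below 60% and not all replicates reaching 60%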;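 further: luciferase light reporting Pax8 driven TPO promoter activity; plate controls were median of neutral control wells for no effect and mitoxantrone controls for full effect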
* = called active by the depositor; ! = repeats disagree.

Results for CCN(CC)S(=O)(=O)c1cc(NC(=O)Cn2ncc(Cl)c(Cl)c2=O)ccc1C ?
ABHD5-PLIN5 inh: 8.5; Shn3 inh set2: 15.7; Peg3 promoter: 101.0*; TRPM1 prom inh: 85.3*; EWS-Fli inh: 47.5; PAX8 reporter: 93.0*

What do the screens show for `O=C(CC1CC1)N1CC(=O)N2[C@H](C1)[C@@H](c1ccc(-c3ccccc3)cc1)[C@@H]2CO`?
EWS-Fli inh: -9.9; PAX8 reporter: -6.5

Results for COCC(=O)N1CCC2(CC1)CN(C(=O)c1ccccn1)[C@H](CO)c1c2c2ccc(OC)cc2n1C ?
EWS-Fli inh: 7.1

How did CC(O)(c1ccc(F)c(F)c1)c1nc(-c2ccoc2)cs1 (stereo not given) do in these assays?
ABHD5-PLIN5 inh: 22.2*; Shn3 inh set2: -2.8; Peg3 promoter: 6.8; EWS-Fli inh: -0.1; PAX8 reporter: -20.6

Results for Cc1noc(C)c1NC(=O)Nc1ccc2c(c1)CC(=O)N([C@@H](C)CO)C[C@H](C)[C@@H](CN(C)S(=O)(=O)c1c(C)noc1C)O2 ?
EWS-Fli inh: -3.5; PAX8 reporter: -6.6

What do the screens show for `CC1(Cc2cc(Cl)ccc2C(F)(F)F)C(=O)Nc2ccc(-c3ccc(F)c(Cl)c3)cc21` (stereo not given)?
ABHD5-PLIN5 inh: -12.1; Shn3 inh set2: 37.4; Peg3 promoter: 19.6; EWS-Fli inh: 0.4; PAX8 reporter: 18.5

What do the screens show for `Cc1nc2ccc(NC(=O)c3ccc(Cl)c([N+](=O)[O-])c3)cc2s1`?
ABHD5-PLIN5 inh: 0.4; Shn3 inh set2: -47.0; Peg3 promoter: -11.3; TRPM1 prom inh: -9.1; EWS-Fli inh: -5.7; PAX8 reporter: -4.4

Results for C[C@@H]1CN([C@@H](C)CO)S(=O)(=O)c2ccc(C#C[C@@H](C)O)cc2O[C@H]1CN(C)Cc1ccc(-c2ccccc2)cc1 ?
EWS-Fli inh: 43.7; PAX8 reporter: 91.8*

What do the screens show for `C[C@@H]1CN([C@H](C)CO)C(=O)c2cc(NS(=O)(=O)c3ccc(Cl)cc3)ccc2O[C@@H](C)CCCCO[C@H]1CN(C)S(=O)(=O)c1ccc(Cl)cc1`?
EWS-Fli inh: 14.5; PAX8 reporter: 94.7*

What do the screens show for `COc1ccc2c(c1)C(=O)N1[C@H]3c4cc(C)ccc4OC[C@@H]3[C@H](c3ccccc3)[C@]1(C)C(=O)N2`?
ABHD5-PLIN5 inh: -2.5; Shn3 inh set2: 0.0; Peg3 promoter: 30.8; TRPM1 prom inh: 28.0; EWS-Fli inh: 64.1*; PAX8 reporter: 23.0

How did O=C(O)c1cc([N+](=O)[O-])ccc1N1CCCCC1 do in these assays?
ABHD5-PLIN5 inh: 1.3; Shn3 inh set2: -6.8; Peg3 promoter: -1.2; TRPM1 prom inh: -11.2; PAX8 reporter: 13.0

What do the screens show for `COc1ccc(C2=C(C=C(C#N)C#N)C(c3ccccc3C)c3ccccc3O2)cc1OC` (stereo not given)?
ABHD5-PLIN5 inh: 1.2; Shn3 inh set2: 17.3; Peg3 promoter: 25.0; TRPM1 prom inh: 8.4; EWS-Fli inh: 17.6; PAX8 reporter: 64.8*

Results for CCC(C(=O)Nc1cc(C(=O)Nc2cc(C)ccn2)ccc1Cl)c1ccccc1 (stereo not given) ?
ABHD5-PLIN5 inh: -0.6; Shn3 inh set2: 21.9; Peg3 promoter: -20.6; TRPM1 prom inh: -2.8; EWS-Fli inh: -4.5; PAX8 reporter: 69.4*

How did CCC1(C)Cc2c(sc3nnn(CC(=O)Nc4cccc5ccccc45)c(=O)c23)CO1 (stereo not given) do in these assays?
ABHD5-PLIN5 inh: 10.6; Shn3 inh set2: 12.2; Peg3 promoter: 56.5*; TRPM1 prom inh: 1.5

Results for COc1cccc(S(=O)(=O)N(C)C[C@@H]2OCc3ccccc3-c3c(n(C)c4ccccc34)C(=O)N([C@H](C)CO)C[C@H]2C)c1 ?
EWS-Fli inh: 19.5; PAX8 reporter: 44.0

Results for C[C@H](O)C#Cc1cnc2c(c1)C(=O)N([C@H](C)CO)C[C@H](C)[C@@H](CN(C)C(=O)c1ccc(F)cc1)O2 ?
EWS-Fli inh: 10.3

Results for COc1ccccc1CNc1nc(NCc2ccc(C(C)C)cc2)c2sccc2n1 ?
ABHD5-PLIN5 inh: 5.8; Shn3 inh set2: 87.5*; Peg3 promoter: 95.3*; EWS-Fli inh: 4.1; PAX8 reporter: 47.3

How did O=S1(=O)Nc2c(ccc3cccnc23)-c2ccccc21 do in these assays?
ABHD5-PLIN5 inh: -2.6; Shn3 inh set2: 87.6*; Peg3 promoter: 110.6*; TRPM1 prom inh: 76.6*

How did c1ccc(-c2c[n+]3c(n2-c2ccccc2)SCC3)cc1 do in these assays?
ABHD5-PLIN5 inh: -2.8; Shn3 inh set2: 5.0; Peg3 promoter: 3.0; EWS-Fli inh: 2.8; PAX8 reporter: 25.0

Screening data: PubChem, several laboratories
